# Several values for one entry are separate records, joined by “and”; a condition that tells them apart may be missing. Equal values may be shown once. Activity calls are given as the source filed them. The calls were made as follows: active = hit-call score of the fitted dose curve at least 0.9, where 1 is the maximum; inactive = score below 0.9.
# Read-out: C-C motif chemokine 2 (Homo sapiens) (UniProt P13500)
# Assay: BSK_KF3CT_MCP1: BioMAP Diversity Plus: KF3CT Assay for Monocyte Chemoattractant Protein 1 (MCP1/CCL2) Biomarker Activity (AID 2283073)
# Settings: primary human keratinocytes with fibroblasts; actives raise or lower the signal
# Experimental: BSK_KF3CT is a cell-based, multiplexed-readout assay that uses keratinocytes and foreskin fibroblasts, a human skin primary cell co-culture, with measurements taken at 24 hours after chemical dosing in a 96-well plate.BSK_KF3CT_MCP1 is an assay component measured in the BSK_KF3CT assay. It measures MCP-1 antibody related to regulation of gene expression using ELISA technology.Data from the assay component BSK_KF3CT_MCP1 was analyzed into 1 assay endpoint. This assay endpoint, BSK_KF3CT_MCP1, was analyzed with bidirectional fitting relative to DMSO as the negative control and baseline of activity. Using a type of binding reporter, gain or loss-of-signal activity can be used to understand changes in the signaling as they relate to the gene CCL2. Furthermore, this assay endpoint can be referred to as a primary readout, because this assay has produced multiple assay endpoints where this one serves a signaling function. To generalize the intended target to other relatable targets, this assay endpoint is annotated to the cytokine intended target family, where the subfamily is chemotactic factor.
# The levels of cell surface (or secreted, indicated by the prefix "s") biomarker endpoints were measured by ELISA. Overt cytotoxicity to cells in confluent adherent cultures (all systems other than the BT system) was assessed by measuring total protein levels using sulforhodamine B (SRB) staining in parallel cultures at the time of biomarker measurements, indicated as SRB endpoints. For proliferation assays for adherent cell types, individual cell types are cultured at sub-confluence and relative cell numbers quantified by SRB staining at time points optimized for each system (48 h: 3C and CASM3C systems; 72 h: BT and HDF3CGF systems; 96 h: SAg system). SRB was performed by staining cells with 0.1% SRB after fixation with 10% TCA and reading wells at 560 nm.Viability and proliferation of PBMC (T cells) was quantified by Alamar Blue reduction for the SAg and BT systems. For PBMC viability (referred to as PBMC Cytotoxicity within the assay endpoint names), cells were plated (75,000/well in a 96-well plate) and then chemical samples added for 1 h before addition of activators, SEB and TSST-1 (20 ng/mL final concentration each). Cells were incubated for 90 h. Then, Alamar Blue (20 uL/well) (Invitrogen, Cat DAL1100) was added for 6 h, and the plates were read with a fluorescence microplate reader at 546/580 nm (excitation/emission). For PBMC proliferation, cells were plated and activated as above but incubated for only 16 h prior to addition of Alamar Blue. Plates were read after 6 h.
SMILES,outcome,AC50
c1ccc2cc(Nc3ccc(Nc4ccc5ccccc5c4)cc3)ccc2c1,inactive,
CCCCCC(C=O)=Cc1ccccc1,,28.8 µM (active)
CC1(C)C2=CCCC(C)(C)[C@]23CC[C@H]1C3,,20 µM (active)
COc1ccc(OC)c(N=Nc2c(O)ccc3ccccc23)c1,inactive,
CCCCOC(=O)CCCCCCCC(=O)OCCCC,inactive,
CC(C)(C)CC(C)(C)c1ccc(OCCOCC[N+](C)(C)Cc2ccccc2)cc1,,8.05 µM (active)
CC(=O)C1(C)CC2=C(CCCC2(C)C)CC1C (stereo not given),,10.3 µM (active)
CC(C)(N=C=O)c1cccc(C(C)(C)N=C=O)c1,inactive,
O=CN1CCOCC1,inactive,
Clc1cc(Cl)c(-c2c(Cl)c(Cl)cc(Cl)c2Cl)cc1Cl,,10 µM (active)
CC(C=O)Cc1ccc(C(C)(C)C)cc1 (stereo not given),inactive,
O=C1c2ccccc2C(=O)c2c(O)ccc(O)c21,inactive,
COc1ccc(CCN2CCC(Nc3nc4ccccc4n3Cc3ccc(F)cc3)CC2)cc1,inactive,
C=C(C)[C@H]1CC=C(C)C(=O)C1,inactive,
CCC(C)c1cc([N+](=O)[O-])cc([N+](=O)[O-])c1OC(=O)OC(C)C (stereo not given),inactive,
CN(c1nccc(=O)[nH]1)C1CCN(c2nc3ccccc3n2Cc2ccc(F)cc2)CC1,inactive,
CS(=O)(=O)OCCCCOS(C)(=O)=O,inactive,
O=C1OC2(c3ccccc31)c1ccc(O)c(Br)c1Oc1c2ccc(O)c1Br,,20 µM (active)
CS(=O)(=O)c1ccc(C2=C(c3ccccc3)C(=O)OC2)cc1,inactive,
CC(=O)Nc1ccc(C(=O)CCl)cc1,,28.6 µM (active)

SMILES,outcome,AC50
O=C(Nc1ccc2c(O)c(N=Nc3ccc(N=Nc4ccc(S(=O)(=O)O)cc4)cc3)c(S(=O)(=O)O)cc2c1)c1ccccc1,inactive,
CSCCC=O,inactive,
CN(C)C(=S)SC(=S)N(C)C,inactive,
IC(I)I,inactive,
COc1cc(Cl)c(OC)cc1N,inactive,
C=C(C)C(=O)OCCOCCOCCOCCOC(=O)C(=C)C,inactive,
C=C(C)C(=O)OCC(CC)(COC(=O)C(=C)C)COC(=O)C(=C)C,inactive,
C=CC(C)(O)CCC=C(C)C (stereo not given),inactive,
CCN(CC)C(=O)N(CC)CC,inactive,
CN(C)C(=O)Nc1ccc(Oc2ccc(Cl)cc2)cc1,inactive,
CC(CN=Cc1ccccc1O)N=Cc1ccccc1O (stereo not given),inactive,
c1ccc(Oc2ccccc2)cc1,,30.7 µM (active)
C=C(C)C(=O)OCCOCCOCCOC(=O)C(=C)C,inactive,
C1=CC2C3C=CC(C3)C2C1 (stereo not given),inactive,
CC1(C)CCC[C@]2(C)[C@H]3CCO[C@]3(C)CC[C@@H]12,,33.9 µM (active) and 30.7 µM (active)
CCCCN(CCCC)C(=O)N(CCCC)CCCC,,4.75 µM (active)
Cc1cc(CCC(=O)OCCOCCOCCOC(=O)CCc2cc(C)c(O)c(C(C)(C)C)c2)cc(C(C)(C)C)c1O,inactive,
c1ccc(CCc2ccccc2)cc1,,20 µM (active)
O=C1OC[C@H](Cc2cccc(O)c2)[C@H]1Cc1cccc(O)c1,inactive,
C[C@@H]1CCN(C(=O)[C@H](CCCN=C(N)N)NS(=O)(=O)c2cccc3c2NC[C@H](C)C3)[C@@H](C(=O)O)C1,inactive,
